The source made the active and inactive calls.
Tested on: PRMT1 (protein arginine N-methyltransferase 1)
Assay: small molecules binding arginine methyltransferase PRMT1 – biochemical, small-molecule microarray, 635 nm fluorescence, primary screen (AID 1088);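 further: binding of Prmt1 protein to compounds spotted on small-molecule microarray slides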
Conditions: higher = more signal

Composite z-score, -0.642:
O=C1C2=CC[C@H]3C(=O)N(C4CCCCC4)C(=O)[C@H]3[C@H]2[C@H](O)[C@@H]2O[C@H]12

Composite z-score, -0.149:
C=CCOCC1CN2[C@@H](CC[C@@H](C)[C@@H]2c2ccc(Br)cc2)C(=O)O1 (some centres undefined)

Composite z-score, 0.391:
COC(=O)[C@@H]1CC[C@H](C)[C@@H](c2ccc(C)cc2)N1C(=O)c1ccc(C=NOC[C@H]2O[C@H](c3ccccc3)C=C[C@@H]2Oc2ccc(OC)cc2)cc1

Composite z-score, 1.55:
CCN1C(=O)[C@H]2[C@H]3[C@H](O)[C@H](O)CC(=NO[C@@H](C)c4cc(-c5c(C)cc(C)cc5C)no4)[C@@H]3CC[C@H]2C1=O

Composite z-score, 1.48:
CCOC(=O)[C@H](Cc1ccccc1)NC(=O)CCC1CC(OC(=O)NCc2ccc3c(c2)OCO3)CC2(CCCC(COC(=O)NCCOc3ccccc3)O2)O1 (some centres undefined)

Composite z-score, 0.513:
CC#CCOCCC=C1c2ccccc2[C@@H](OC)[C@@H]1C

Composite z-score, 1.4:
O=C1[C@H]2[C@H]3[C@H](O)[C@H](O)CC(=NOC[C@@H](O)COCc4ccco4)[C@@H]3CC[C@H]2C(=O)N1Cc1ccc2c(c1)OCO2

Composite z-score, 0.535:
CC(CCC(=O)OC[C@H]1O[C@H](C#Cc2ccccc2)C=C[C@@H]1Oc1ccc(C)cc1)=NO[C@H](C)c1cn([C@@H]2COC[C@H]2O)nn1

Composite z-score, 0.695:
O=C(NN=C1C[C@@H](O)[C@@H](O)[C@@H]2[C@@H]3C(=O)N(c4ccc(F)cc4F)C(=O)[C@@H]3CC[C@H]12)OCc1ccccc1

Composite z-score, 1.02:
CC(=O)OC[C@H]1O[C@@H](ON=C2[C@H]3CCn4c(=O)n(-c5ccccc5)c(=O)n4[C@H]3[C@H](O)[C@@H]3O[C@H]23)[C@H](OC(C)=O)[C@@H](OC(C)=O)[C@@H]1OC(C)=O

Composite z-score, -1.02:
COc1ccc(O[C@H]2C=C[C@@H](c3ccccc3)O[C@@H]2COC(=O)CCC(C)=NOC[C@@H](O)COCc2ccco2)cc1

Composite z-score, 0.974:
CCOC(=O)[C@H](CC(C)C)NC(=O)CCC1CC(OC(=O)NCc2ccc3c(c2)OCO3)CC2(CCCC(COC(=O)NCc3ccccc3)O2)O1 (some centres undefined)

Composite z-score, 1.35:
O=C1[C@H]2[C@H]3[C@H](O)[C@H](O)CC(=NOCc4ccccc4)[C@@H]3CC[C@H]2C(=O)N1c1cccc(Oc2ccccc2)c1

Tested on: not listed separately
Assay: growth effects on S. cerevisiae YJM789 – YJM789 clinical isolate, OD600, 24 h, basal, primary screen (AID 1089);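 further: growth of clinical yeast isolate S. cerevisiae YJM 789 seeded 1000 cells per well; test concentration not given here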
Conditions: higher = more signal, called active from +8 up or from −8 down

z-score, inactive:
COc1ccc(COC(=O)NN=C2C[C@@H](O)[C@@H](O)[C@@H]3[C@@H]4C(=O)N(C[C@@H]5CCCO5)C(=O)[C@@H]4CC[C@H]23)cc1 -0.0944
CCOC(=O)[C@H](Cc1ccccc1)NC(=O)CCC1CC(OC(=O)NCCc2ccc(F)cc2)CC2(CCCC(COC(=O)NCCC(C)C)O2)O1 (some centres undefined) 0.91
COC(=O)CC=C[C@@H](C)[C@@H](C=NOC[C@@H](O)[C@H]1O[C@@H]2OC(C)(C)O[C@@H]2[C@H]1O)OC 0.439
C[C@]12CCC3c4ccc(OCC5CO5)cc4CCC3C1CC[C@@H]2O (some centres undefined) 0.199
CCOC(=O)CCN1C(=O)[C@H]2[C@H]3[C@H](O)[C@H](O)CC(=NO[C@@H]4O[C@H](CO)[C@@H](O)[C@H](O)[C@H]4O)[C@@H]3CC[C@H]2C1=O -0.476
CC(CCN1CCCCc2nc(C)c(C)cc21)=NO[C@H](C)c1cn([C@@H]2COC[C@H]2O)nn1 0.565
COc1ccc(COC(=O)NN=C2C[C@@H](O)[C@@H](O)[C@@H]3[C@@H]4C(=O)N(c5cccc(Oc6ccccc6)c5)C(=O)[C@@H]4CC[C@H]23)cc1 0.135
CC=CC1=C(CO)[C@H](O)[C@H]2O[C@H]2[C@@H]1O 0.285
CC1(C)O[C@H]2OC([C@H](O)CON3C(=O)c4ccccc4C3=O)[C@H](O)[C@H]2O1 (some centres undefined) -0.702
CCOC(=O)NN=C1C[C@@H](O)[C@@H](O)[C@@H]2[C@@H]3C(=O)N(CC)C(=O)[C@@H]3CC[C@H]12 0.213
CC(=O)OC[C@H]1O[C@@H](ON=C(C)CCC(=O)OC[C@H]2O[C@H](C#Cc3ccccc3)C=C[C@@H]2Oc2ccc(C)cc2)[C@H](OC(C)=O)[C@@H](OC(C)=O)[C@@H]1OC(C)=O 0.82
Cc1cc2c(nc1C)CCCCN2CC(O)CN1CCCc2nc(-c3ccc(Br)cc3)ccc21 (centres undefined) -0.178
CCOC(=O)CCN1C(=O)[C@H]2[C@H]3[C@H](O)[C@H](O)CC(=NOCC=C(C)CCC=C(C)C)[C@@H]3CC[C@H]2C1=O -1.28
CC(=O)OC[C@H]1O[C@@H](ON=C(C)CCN2CCCCc3nc(C)c(C)cc32)[C@H](OC(C)=O)[C@@H](OC(C)=O)[C@@H]1OC(C)=O -0.61
CC(=O)OC[C@H]1O[C@H](CCON=C(C)C)C=C[C@@H]1OC(C)=O 0.765
CCCNC(=O)OC[C@H]1O[C@H](CCON=C[C@@H](NS(=O)(=O)c2ccc(C)cc2)[C@H](C)C=CCC(=O)OC)C=C[C@@H]1Oc1ccc(OC)cc1 -1.21
CCCC[C@H]1CN2[C@@H](CC[C@@H](C)[C@@H]2c2ccc(Br)cc2)C(=O)O1 0.149
CCC1=NOC(CCC2CC(OC(=O)NCc3cccc4c3OCO4)CC3(CCCC(COC(=O)NCCc4ccc(Cl)cc4)O3)O2)C1 (centres undefined) -0.57
COc1ccc(O[C@H]2C=C[C@@H](C#Cc3ccccc3)O[C@@H]2CO)cc1 -0.315
CC(C)CON=C1[C@H]2CCn3c(=O)n(C)c(=O)n3[C@H]2[C@H](O)[C@@H]2O[C@H]12 0.0116
COC(=O)[C@@H]1CC[C@H](C)[C@@H](c2ccc(Br)cc2)N1C[C@@H](O)CN=[N+]=[N-] -1.44
COC(=O)[C@H](C)NC(=O)CCC1CC(OC(=O)NCCc2ccc(F)cc2)CC2(CCCC(COC(=O)NCc3ccccc3)O2)O1 (some centres undefined) 0.59
O=C1C[C@H](c2ccccc2)[C@H](c2ccc(Br)cc2)O1 -3.83
COc1ccc(O[C@H]2C=C[C@@H](c3ccccc3)O[C@@H]2COC(=O)CCC(C)=NOC[C@@H](O)COCc2ccco2)cc1 -1.2
O=C1[C@H]2[C@H]3[C@H](O)[C@H](O)CC(=NOCc4ccccc4)[C@@H]3CC[C@H]2C(=O)N1c1cccc(Oc2ccccc2)c1 0.663
O=C1[C@H]2[C@H]3[C@H](O)[C@H](O)CC(=NOC[C@@H](O)COCc4ccco4)[C@@H]3CC[C@H]2C(=O)N1Cc1ccc2c(c1)OCO2 0.421
CCOC(=O)[C@H](CC(C)C)NC(=O)CCC1CC(OC(=O)NCc2ccc3c(c2)OCO3)CC2(CCCC(COC(=O)NCc3ccccc3)O2)O1 (some centres undefined) 0.177
O=C1C2=CC[C@H]3C(=O)N(C4CCCCC4)C(=O)[C@H]3[C@H]2[C@H](O)[C@@H]2O[C@H]12 -0.163
C=CCOCC1CN2[C@@H](CC[C@@H](C)[C@@H]2c2ccc(Br)cc2)C(=O)O1 (some centres undefined) -0.349
CCOC(=O)[C@H](Cc1ccccc1)NC(=O)CCC1CC(OC(=O)NCc2ccc3c(c2)OCO3)CC2(CCCC(COC(=O)NCCOc3ccccc3)O2)O1 (some centres undefined) 0.0339
CCN1C(=O)[C@H]2[C@H]3[C@H](O)[C@H](O)CC(=NO[C@@H](C)c4cc(-c5c(C)cc(C)cc5C)no4)[C@@H]3CC[C@H]2C1=O -0.393
O=C(NN=C1C[C@@H](O)[C@@H](O)[C@@H]2[C@@H]3C(=O)N(c4ccc(F)cc4F)C(=O)[C@@H]3CC[C@H]12)OCc1ccccc1 -0.0025
CC#CCOCCC=C1c2ccccc2[C@@H](OC)[C@@H]1C -0.0953
CC(CCC(=O)OC[C@H]1O[C@H](C#Cc2ccccc2)C=C[C@@H]1Oc1ccc(C)cc1)=NO[C@H](C)c1cn([C@@H]2COC[C@H]2O)nn1 -1.42
COC(=O)[C@@H]1CC[C@H](C)[C@@H](c2ccc(C)cc2)N1C(=O)c1ccc(C=NOC[C@H]2O[C@H](c3ccccc3)C=C[C@@H]2Oc2ccc(OC)cc2)cc1 0.456
CC(=O)OC[C@H]1O[C@@H](ON=C2[C@H]3CCn4c(=O)n(-c5ccccc5)c(=O)n4[C@H]3[C@H](O)[C@@H]3O[C@H]23)[C@H](OC(C)=O)[C@@H](OC(C)=O)[C@@H]1OC(C)=O -0.436

Reference: PubChem BioAssay
